# PubChem BioAssay (NCI)
# The panel holds about 79,000 compounds, 15% with a hit somewhere; the sample as a whole holds those more often. Unmarked numbers belong to inactive results. Calls of active or inactive are those of the source. No stated cut-off is given here; in the data, active means growth inhibition above about 70%; inactive means the rest.
# What was measured:
# [1] = NCI Yeast Anticancer Drug Screen. Data for the rad52 strain (AID 147);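 further: 0% = growth of vehicle-treated control cultures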; conditions: S. cerevisiae rad52 mutant growth inhibition, active compounds read high
# In short: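 Vehicle-treated cultures served as the reference for growth inhibition of compound-exposed yeast bearing a DNA repair mutation.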
# [2] = NCI Yeast Anticancer Drug Screen. Data for the wt1 strain (AID 149);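 further: 0% = growth of vehicle-treated wt1 cultures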; conditions: S. cerevisiae wt1 strain (SPY 50644) growth inhibition, active compounds read high
# In short: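 The wt1 strain was treated with compounds, and growth was compared with vehicle-treated cultures to give inhibition.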
# [3] = NCI Yeast Anticancer Drug Screen. Data for the rad50EPP+ strain (AID 151);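 further: 0% = growth of vehicle-treated control cultures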; conditions: S. cerevisiae rad50 mutant strain, active compounds read high
# In short: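 In this screen, rad50EPP+ yeast were exposed to compounds. Growth inhibition was scored against vehicle-treated controls.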
# [4] = NCI Yeast Anticancer Drug Screen. Data for the mgt1 strain (AID 153); conditions: S. cerevisiae mgt1 mutant growth inhibition, active compounds read high
# In short: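 mgt1 strain exposed; growth vs vehicle control recorded as inhibition.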
# [5] = NCI Yeast Anticancer Drug Screen. Data for the rad50 strain (AID 155);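 further: 0% = growth of vehicle-only cultures of the same strain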; conditions: S. cerevisiae rad50 strain growth inhibition, active compounds read high
# In short: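 Cells are treated with compound, grown, and their growth is then scored against vehicle-only cultures of the same repair-deficient yeast strain.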
# [6] = NCI Yeast Anticancer Drug Screen. Data for the mec2-1 strain (AID 157); conditions: S. cerevisiae mec2-1 strain, active compounds read high
# In short: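 Vehicle-treated cultures served as reference for growth inhibition of compound-exposed mec2-1 yeast.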
# [7] = NCI Yeast Anticancer Drug Screen. Data for the rad14 strain (AID 159);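 further: 0% = growth of vehicle-treated control cultures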; conditions: S. cerevisiae rad14 strain growth inhibition, active compounds read high
# In short: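 Readout: yeast growth inhibition, referenced to vehicle-only cultures. Strain bears a defined alteration in DNA damage repair.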
# [8] = NCI Yeast Anticancer Drug Screen. Data for the sgs1 mgt1 strain (AID 161);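 further: 0% = growth of cultures given vehicle only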; conditions: S. cerevisiae sgs1 mgt1 strain, active compounds read high
# In short: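 Read-out: growth inhibition vs vehicle controls. Cells: mutant yeast strain deficient in DNA damage repair.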
# [9] = NCI Yeast Anticancer Drug Screen. Data for the cln2 rad14 strain (AID 165);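 further: 0% = growth equal to vehicle treated cultures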; conditions: S. cerevisiae cln2 rad14 strain, active compounds read high
# In short: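 Each compound was tested on cln2 rad14 yeast. Inhibition of growth was calculated against vehicle-exposed controls.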
# [10] = NCI Yeast Anticancer Drug Screen. Data for the bub3 strain (AID 167); conditions: S. cerevisiae bub3 mutant strain, active compounds read high
# In short: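 Part of a panel of yeast mutants defective in DNA damage repair or cell cycle regulation. Each strain is grown with compound, and inhibition is calculated relative to solvent-treated cultures.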
# [11] = NCI Yeast Anticancer Drug Screen. Data for the wt2 strain (AID 169);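 further: 0% = growth of vehicle-treated yeast cultures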; conditions: S. cerevisiae wt2 strain growth inhibition, active compounds read high
# In short: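 Inhibition of yeast growth was determined after compound treatment, normalised to controls receiving only vehicle.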
# [12] = NCI Yeast Anticancer Drug Screen. Data for the mlh1 strain (AID 171);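 further: 0% = growth of vehicle-treated control cultures of the same strain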; conditions: S. cerevisiae mlh1 strain growth inhibition, active compounds read high
# In short: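 Vehicle-normalised growth inhibition of a repair- or checkpoint-altered yeast strain following compound treatment.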
# [13] = NCI Yeast Anticancer Drug Screen. Data for the sgs1 strain (AID 173);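 further: 0% = growth of vehicle-only control cultures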; conditions: S. cerevisiae sgs1 mutant, active compounds read high
# In short: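 Screen format: yeast with repair or checkpoint alterations, compound exposure, growth read relative to vehicle.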
# [14] = NCI Yeast Anticancer Drug Screen. Data for the rad18 strain (AID 177); conditions: S. cerevisiae rad18 mutant growth inhibition, active compounds read high
# In short: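 Test articles were incubated with altered yeast defective in DNA damage repair. Results are given as inhibition of growth versus vehicle.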
# [15] = NCI Yeast Anticancer Drug Screen. Data for the CLN2oe strain (AID 163);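 further: 0% = growth of vehicle-only control cultures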; conditions: S. cerevisiae CLN2oe strain, active compounds read high
# In short: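 Inhibition relative to vehicle-treated yeast is reported. Cells: strain with genetic alteration in cell-cycle control, grown with compound.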
# [16] = NCI Yeast Anticancer Drug Screen. Data for the mlh1 rad18 strain (AID 175); conditions: S. cerevisiae mlh1 rad18 strain growth inhibition, active compounds read high
# In short: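 Vehicle-treated cultures served as the reference for growth inhibition in a yeast strain carrying DNA damage repair alterations exposed to each compound.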
# [17] = at 5.0 µM (retest, dose inferred, filed as 0.5)
# [18] = at 50.0 µM (retest, dose inferred, filed as 5.0)
smiles,measurement,setting,value
N#Cc1c(N)[nH]c2ccc(Sc3ccccc3)cc12,growth inhibition,[1]; at 1.2 µM,1%
same,growth inhibition,[1]; at 3.7 µM,0%
same,growth inhibition,[1]; at 11.0 µM,14%
same,growth inhibition,[1]; at 33.0 µM,94% (active)
same,growth inhibition,[1]; at 100.0 µM,81% (active)
same,growth inhibition,[2]; at 1.2 µM,1%
same,growth inhibition,[2]; at 3.7 µM,5%
same,growth inhibition,[2]; at 11.0 µM,1%
same,growth inhibition,[2]; at 33.0 µM,82% (active)
same,growth inhibition,[2]; at 100.0 µM,93% (active)
same,growth inhibition,[3]; at 1.2 µM,3%
same,growth inhibition,[3]; at 3.7 µM,6%
same,growth inhibition,[3]; at 11.0 µM,19%
same,growth inhibition,[3]; at 33.0 µM,33%
same,growth inhibition,[3]; at 100.0 µM,51%
same,growth inhibition,[4]; at 1.2 µM,-1%
same,growth inhibition,[4]; at 3.7 µM,-2%
same,growth inhibition,[4]; at 11.0 µM,9%
same,growth inhibition,[4]; at 33.0 µM,96% (active)
same,growth inhibition,[4]; at 100.0 µM,97% (active)
same,growth inhibition,[5]; at 1.2 µM,1%
same,growth inhibition,[5]; at 3.7 µM,0%
same,growth inhibition,[5]; [17],-3%
same,growth inhibition,[5]; at 11.0 µM,23%
same,growth inhibition,[5]; at 33.0 µM,93% (active)
same,growth inhibition,[5]; [18],44%
same,growth inhibition,[5]; at 50.0 µM,46.1%
same,growth inhibition,[5]; at 100.0 µM,96% (active)
same,growth inhibition,[6]; at 1.2 µM,-2%
same,growth inhibition,[6]; at 3.7 µM,2%
same,growth inhibition,[6]; [17],-22%
same,growth inhibition,[6]; at 11.0 µM,6%
same,growth inhibition,[6]; at 33.0 µM,93% (active)
same,growth inhibition,[6]; [18],-6%
same,growth inhibition,[6]; at 50.0 µM,62.8%
same,growth inhibition,[6]; at 100.0 µM,97% (active)
same,growth inhibition,[7]; at 1.2 µM,1%
same,growth inhibition,[7]; at 3.7 µM,4%
same,growth inhibition,[7]; at 11.0 µM,7%
same,growth inhibition,[7]; at 33.0 µM,95% (active)
same,growth inhibition,[7]; at 100.0 µM,97% (active)
same,growth inhibition,[8]; [17],-3%
same,growth inhibition,[8]; [18],40%
same,growth inhibition,[8]; at 50.0 µM,52.9%
same,growth inhibition,[9]; [17],-3%
same,growth inhibition,[9]; [18],14%
same,growth inhibition,[9]; at 50.0 µM,-0.8%
same,growth inhibition,[10]; at 1.2 µM,-5%
same,growth inhibition,[10]; at 3.7 µM,-6%
same,growth inhibition,[10]; [17],12%
same,growth inhibition,[10]; at 11.0 µM,6%
same,growth inhibition,[10]; at 33.0 µM,93% (active)
same,growth inhibition,[10]; [18],51%
same,growth inhibition,[10]; at 50.0 µM,52.4%
same,growth inhibition,[10]; at 100.0 µM,96% (active)
same,growth inhibition,[11]; at 1.2 µM,0%
same,growth inhibition,[11]; at 3.7 µM,1%
same,growth inhibition,[11]; at 11.0 µM,4%
same,growth inhibition,[11]; at 33.0 µM,92% (active)
same,growth inhibition,[11]; at 100.0 µM,96% (active)
same,growth inhibition,[12]; at 1.2 µM,-1%
same,growth inhibition,[12]; at 3.7 µM,3%
same,growth inhibition,[12]; at 11.0 µM,11%
same,growth inhibition,[12]; at 33.0 µM,96% (active)
same,growth inhibition,[12]; at 100.0 µM,97% (active)
same,growth inhibition,[13]; at 1.2 µM,-3%
same,growth inhibition,[13]; at 3.7 µM,5%
same,growth inhibition,[13]; at 11.0 µM,23%
same,growth inhibition,[13]; at 33.0 µM,95% (active)
same,growth inhibition,[13]; at 100.0 µM,97% (active)
same,growth inhibition,[14]; at 1.2 µM,12%
same,growth inhibition,[14]; at 3.7 µM,37%
same,growth inhibition,[14]; at 11.0 µM,87% (active)
same,growth inhibition,[14]; at 33.0 µM,95% (active)
same,growth inhibition,[14]; at 100.0 µM,96% (active)
CCN(CC)CC(O)c1ccc2ccc3ccccc3c2c1 (stereo not drawn),growth inhibition,[1]; at 1.2 µM,3%
same,growth inhibition,[1]; at 3.7 µM,7%
same,growth inhibition,[1]; at 11.0 µM,14%
same,growth inhibition,[1]; at 33.0 µM,14%
same,growth inhibition,[1]; at 100.0 µM,46%
same,growth inhibition,[2]; at 1.2 µM,4%
same,growth inhibition,[2]; at 3.7 µM,10%
same,growth inhibition,[2]; at 11.0 µM,18%
same,growth inhibition,[2]; at 33.0 µM,16%
same,growth inhibition,[2]; at 100.0 µM,19%
same,growth inhibition,[3]; at 1.2 µM,-1%
same,growth inhibition,[3]; at 3.7 µM,1%
same,growth inhibition,[3]; at 11.0 µM,2%
same,growth inhibition,[3]; at 33.0 µM,-1%
same,growth inhibition,[3]; at 100.0 µM,-11%
same,growth inhibition,[4]; at 1.2 µM,2%
same,growth inhibition,[4]; at 3.7 µM,4%
same,growth inhibition,[4]; at 11.0 µM,6%
same,growth inhibition,[4]; at 33.0 µM,21%
same,growth inhibition,[4]; at 100.0 µM,59%
same,growth inhibition,[5]; at 1.2 µM,6%
same,growth inhibition,[5]; at 3.7 µM,10%
same,growth inhibition,[5]; [17],-1%
same,growth inhibition,[5]; at 11.0 µM,15%
same,growth inhibition,[5]; at 33.0 µM,10%
same,growth inhibition,[5]; [18],52%
same,growth inhibition,[5]; at 50.0 µM,70.9% (active)
same,growth inhibition,[5]; at 100.0 µM,39%
same,growth inhibition,[6]; at 1.2 µM,3%
same,growth inhibition,[6]; at 3.7 µM,7%
same,growth inhibition,[6]; [17],15%
same,growth inhibition,[6]; at 11.0 µM,11%
same,growth inhibition,[6]; at 33.0 µM,15%
same,growth inhibition,[6]; [18],20%
same,growth inhibition,[6]; at 50.0 µM,37.4%
same,growth inhibition,[6]; at 100.0 µM,33%
same,growth inhibition,[8]; [17],16%
same,growth inhibition,[8]; [18],7%
same,growth inhibition,[8]; at 50.0 µM,42.7%
same,growth inhibition,[15]; at 1.2 µM,0%
same,growth inhibition,[15]; at 3.7 µM,5%
same,growth inhibition,[15]; at 11.0 µM,15%
same,growth inhibition,[15]; at 33.0 µM,35%
same,growth inhibition,[15]; at 100.0 µM,57%
same,growth inhibition,[9]; [17],-22%
same,growth inhibition,[9]; [18],-22%
same,growth inhibition,[9]; at 50.0 µM,32%
same,growth inhibition,[10]; at 1.2 µM,1%
same,growth inhibition,[10]; at 3.7 µM,4%
same,growth inhibition,[10]; [17],10%
same,growth inhibition,[10]; at 11.0 µM,-20%
same,growth inhibition,[10]; at 33.0 µM,43%
same,growth inhibition,[10]; [18],71% (active)
same,growth inhibition,[10]; at 50.0 µM,65.2%
same,growth inhibition,[10]; at 100.0 µM,45%
same,growth inhibition,[11]; at 1.2 µM,2%
same,growth inhibition,[11]; at 3.7 µM,8%
same,growth inhibition,[11]; at 11.0 µM,17%
same,growth inhibition,[11]; at 33.0 µM,21%
same,growth inhibition,[11]; at 100.0 µM,36%
same,growth inhibition,[12]; at 1.2 µM,8%
same,growth inhibition,[12]; at 3.7 µM,8%
same,growth inhibition,[12]; at 11.0 µM,16%
same,growth inhibition,[12]; at 33.0 µM,16%
same,growth inhibition,[12]; at 100.0 µM,40%
same,growth inhibition,[13]; at 1.2 µM,8%
same,growth inhibition,[13]; at 3.7 µM,17%
same,growth inhibition,[13]; at 11.0 µM,34%
same,growth inhibition,[13]; at 33.0 µM,48%
same,growth inhibition,[13]; at 100.0 µM,64%
same,growth inhibition,[16]; [17],3%
same,growth inhibition,[16]; [18],19%
same,growth inhibition,[16]; at 50.0 µM,51.1%
same,growth inhibition,[14]; at 1.2 µM,17%
same,growth inhibition,[14]; at 3.7 µM,22%
same,growth inhibition,[14]; at 11.0 µM,27%
same,growth inhibition,[14]; at 33.0 µM,38%
same,growth inhibition,[14]; at 100.0 µM,59%
